Laboratory results: the supplement of paper PMC11732987, “Enantioselective OTUD7B fragment discovery through chemoproteomics screening and high-throughput optimisation” (Communications Chemistry, 2025)

How the values were obtained:
Assay in all cases: log2 ratio of Biotin-Ahx-Ub-VS probe labelling (fragment/DMSO); higher = less target engagement (more negative = stronger competition), active = hit call of the paper (q ≤ 0.05, log2 ratio ≤ -1)
Details in all cases: compound concentration: 200 uM; treatment time: 3 h
[1] = biological target: USP34 (UniProt Q70CQ2)
USP34, sequence (Q70CQ2 whole entry, the tested form may be a part): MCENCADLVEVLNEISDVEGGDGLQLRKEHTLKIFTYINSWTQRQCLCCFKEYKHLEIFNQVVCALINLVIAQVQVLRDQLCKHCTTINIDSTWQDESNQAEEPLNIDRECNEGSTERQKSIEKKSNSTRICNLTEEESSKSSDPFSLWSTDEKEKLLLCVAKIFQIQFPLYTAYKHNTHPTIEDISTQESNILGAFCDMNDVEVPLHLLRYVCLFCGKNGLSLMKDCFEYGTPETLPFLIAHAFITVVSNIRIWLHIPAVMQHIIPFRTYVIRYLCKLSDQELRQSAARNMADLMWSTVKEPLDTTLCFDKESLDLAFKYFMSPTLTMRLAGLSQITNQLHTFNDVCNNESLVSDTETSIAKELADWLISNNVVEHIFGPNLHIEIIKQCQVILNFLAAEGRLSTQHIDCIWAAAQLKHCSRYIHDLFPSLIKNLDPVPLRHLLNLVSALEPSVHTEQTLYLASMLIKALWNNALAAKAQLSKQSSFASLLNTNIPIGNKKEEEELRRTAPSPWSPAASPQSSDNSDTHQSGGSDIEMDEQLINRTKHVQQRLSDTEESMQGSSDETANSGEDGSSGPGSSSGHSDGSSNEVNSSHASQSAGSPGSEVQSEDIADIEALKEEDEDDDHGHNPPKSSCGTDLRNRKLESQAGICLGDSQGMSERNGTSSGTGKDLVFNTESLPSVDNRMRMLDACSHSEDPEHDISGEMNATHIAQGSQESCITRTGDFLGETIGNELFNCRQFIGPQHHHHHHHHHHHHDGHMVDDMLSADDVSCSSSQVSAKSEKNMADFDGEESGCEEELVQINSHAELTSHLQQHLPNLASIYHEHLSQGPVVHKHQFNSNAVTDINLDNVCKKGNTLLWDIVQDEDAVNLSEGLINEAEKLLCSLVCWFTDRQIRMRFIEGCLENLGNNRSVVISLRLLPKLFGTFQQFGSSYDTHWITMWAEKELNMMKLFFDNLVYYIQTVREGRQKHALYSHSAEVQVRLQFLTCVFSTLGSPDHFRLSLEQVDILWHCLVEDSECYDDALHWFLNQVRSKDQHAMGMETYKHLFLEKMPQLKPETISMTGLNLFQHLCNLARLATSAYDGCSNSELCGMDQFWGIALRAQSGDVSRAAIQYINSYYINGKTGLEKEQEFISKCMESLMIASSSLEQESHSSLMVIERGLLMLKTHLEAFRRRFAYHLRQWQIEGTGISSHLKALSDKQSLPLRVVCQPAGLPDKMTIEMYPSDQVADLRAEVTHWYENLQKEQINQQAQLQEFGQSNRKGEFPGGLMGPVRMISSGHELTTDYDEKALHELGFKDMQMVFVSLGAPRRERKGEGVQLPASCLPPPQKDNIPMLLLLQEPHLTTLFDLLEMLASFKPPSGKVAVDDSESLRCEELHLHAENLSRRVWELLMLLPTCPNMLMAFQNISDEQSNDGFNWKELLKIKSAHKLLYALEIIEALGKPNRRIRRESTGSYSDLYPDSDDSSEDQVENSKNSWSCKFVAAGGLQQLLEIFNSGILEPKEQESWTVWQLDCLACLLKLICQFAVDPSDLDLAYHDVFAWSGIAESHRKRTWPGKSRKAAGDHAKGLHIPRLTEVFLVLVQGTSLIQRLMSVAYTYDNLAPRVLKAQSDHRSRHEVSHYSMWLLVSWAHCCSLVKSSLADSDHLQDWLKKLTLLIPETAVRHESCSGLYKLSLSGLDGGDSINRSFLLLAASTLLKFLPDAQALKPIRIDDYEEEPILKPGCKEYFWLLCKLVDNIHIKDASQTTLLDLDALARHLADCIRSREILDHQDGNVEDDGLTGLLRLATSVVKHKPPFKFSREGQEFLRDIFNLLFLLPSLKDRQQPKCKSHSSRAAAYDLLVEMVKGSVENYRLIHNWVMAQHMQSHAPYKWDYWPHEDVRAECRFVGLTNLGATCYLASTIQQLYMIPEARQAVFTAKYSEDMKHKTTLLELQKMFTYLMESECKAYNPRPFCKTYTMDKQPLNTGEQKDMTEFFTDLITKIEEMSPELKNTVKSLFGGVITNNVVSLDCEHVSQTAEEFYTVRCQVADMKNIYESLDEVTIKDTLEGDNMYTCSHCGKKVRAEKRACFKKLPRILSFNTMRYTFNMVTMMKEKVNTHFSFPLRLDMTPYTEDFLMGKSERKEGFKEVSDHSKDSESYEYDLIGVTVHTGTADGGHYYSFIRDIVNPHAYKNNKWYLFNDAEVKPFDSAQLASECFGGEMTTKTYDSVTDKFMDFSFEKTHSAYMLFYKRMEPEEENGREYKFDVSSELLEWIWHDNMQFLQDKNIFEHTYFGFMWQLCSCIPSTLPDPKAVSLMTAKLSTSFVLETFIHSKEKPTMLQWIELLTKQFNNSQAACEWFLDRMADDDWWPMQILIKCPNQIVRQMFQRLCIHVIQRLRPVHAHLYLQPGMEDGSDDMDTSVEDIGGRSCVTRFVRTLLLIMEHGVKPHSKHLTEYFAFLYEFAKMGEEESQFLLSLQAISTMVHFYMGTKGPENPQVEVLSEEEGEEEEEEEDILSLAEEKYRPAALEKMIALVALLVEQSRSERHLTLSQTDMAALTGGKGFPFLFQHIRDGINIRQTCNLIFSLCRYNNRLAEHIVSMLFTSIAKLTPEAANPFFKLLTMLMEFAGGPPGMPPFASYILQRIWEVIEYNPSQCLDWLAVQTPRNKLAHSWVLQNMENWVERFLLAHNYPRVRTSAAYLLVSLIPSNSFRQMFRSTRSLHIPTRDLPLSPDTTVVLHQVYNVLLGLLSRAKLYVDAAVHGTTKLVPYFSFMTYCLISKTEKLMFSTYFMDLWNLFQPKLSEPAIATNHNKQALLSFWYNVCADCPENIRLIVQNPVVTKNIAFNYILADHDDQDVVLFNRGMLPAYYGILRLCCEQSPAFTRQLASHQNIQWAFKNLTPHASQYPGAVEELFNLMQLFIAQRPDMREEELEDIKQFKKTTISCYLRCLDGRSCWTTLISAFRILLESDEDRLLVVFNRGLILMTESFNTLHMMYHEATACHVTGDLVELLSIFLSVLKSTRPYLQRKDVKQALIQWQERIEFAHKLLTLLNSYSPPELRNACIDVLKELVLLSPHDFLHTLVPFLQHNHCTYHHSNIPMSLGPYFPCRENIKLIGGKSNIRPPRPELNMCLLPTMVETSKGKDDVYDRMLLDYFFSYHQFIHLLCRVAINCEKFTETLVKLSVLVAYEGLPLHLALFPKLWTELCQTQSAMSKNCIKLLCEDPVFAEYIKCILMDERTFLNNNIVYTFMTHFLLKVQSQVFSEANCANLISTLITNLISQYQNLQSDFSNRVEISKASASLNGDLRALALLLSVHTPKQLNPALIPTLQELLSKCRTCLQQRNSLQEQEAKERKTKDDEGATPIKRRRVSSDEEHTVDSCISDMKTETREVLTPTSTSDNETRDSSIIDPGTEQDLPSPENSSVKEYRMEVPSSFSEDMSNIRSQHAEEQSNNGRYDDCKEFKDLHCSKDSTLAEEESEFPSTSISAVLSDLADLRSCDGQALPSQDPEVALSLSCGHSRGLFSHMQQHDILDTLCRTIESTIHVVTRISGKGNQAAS
Procedure, shortened: (§1)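 HEK293T lysate (495 µg per sample, in Tris/CHAPS/IGEPAL buffer with protease inhibitors) was treated in triplicate with fragment at 200 µM or with DMSO for 3 h. It was then treated with Biotin-Ahx-Ub-VS (0.5 µM final) for 1 h. Labelled DUBs were NeutrAvidin-enriched, digested with LysC and trypsin, and run by diaPASEF LC-MS/MS. Spectronaut label-free quantities were global-median-normalised. Values are average log2 ratios fragment/DMSO by unpaired t-test, using proteins with ≥2 unique peptides.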

[2] = biological target: T1, USP36 (UniProt Q9P275)
T1 sequence (whole entry): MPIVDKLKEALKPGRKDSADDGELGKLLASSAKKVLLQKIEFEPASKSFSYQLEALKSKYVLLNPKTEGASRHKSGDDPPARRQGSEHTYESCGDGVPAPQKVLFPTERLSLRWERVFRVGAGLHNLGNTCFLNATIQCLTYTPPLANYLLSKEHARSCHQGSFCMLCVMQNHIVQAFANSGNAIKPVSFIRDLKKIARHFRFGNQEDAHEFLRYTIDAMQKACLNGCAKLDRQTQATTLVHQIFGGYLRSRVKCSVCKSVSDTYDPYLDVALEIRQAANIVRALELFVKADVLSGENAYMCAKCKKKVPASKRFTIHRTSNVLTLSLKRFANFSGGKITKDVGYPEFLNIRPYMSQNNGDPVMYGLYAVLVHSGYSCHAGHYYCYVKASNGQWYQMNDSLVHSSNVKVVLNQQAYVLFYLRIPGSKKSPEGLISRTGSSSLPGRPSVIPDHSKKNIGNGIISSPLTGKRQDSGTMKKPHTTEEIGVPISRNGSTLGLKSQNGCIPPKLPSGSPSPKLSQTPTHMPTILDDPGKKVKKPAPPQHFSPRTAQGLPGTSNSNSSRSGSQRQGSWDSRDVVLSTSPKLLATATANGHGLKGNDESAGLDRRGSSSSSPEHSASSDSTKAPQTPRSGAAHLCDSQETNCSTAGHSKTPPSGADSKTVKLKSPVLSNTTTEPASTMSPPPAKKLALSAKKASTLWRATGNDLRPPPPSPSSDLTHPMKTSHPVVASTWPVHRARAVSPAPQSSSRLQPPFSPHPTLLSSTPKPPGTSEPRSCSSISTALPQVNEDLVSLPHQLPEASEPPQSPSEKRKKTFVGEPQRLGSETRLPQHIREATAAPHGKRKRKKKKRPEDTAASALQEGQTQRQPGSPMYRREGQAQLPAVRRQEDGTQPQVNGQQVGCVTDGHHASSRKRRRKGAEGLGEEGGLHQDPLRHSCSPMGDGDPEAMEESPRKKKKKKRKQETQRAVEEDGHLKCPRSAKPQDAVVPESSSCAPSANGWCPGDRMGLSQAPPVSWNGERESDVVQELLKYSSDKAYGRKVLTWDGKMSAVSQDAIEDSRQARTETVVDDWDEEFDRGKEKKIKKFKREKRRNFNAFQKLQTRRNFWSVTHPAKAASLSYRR
Procedure, shortened: as §1

[3] = biological target: T2, USP38 (UniProt Q8NB14)
T2 sequence (whole entry): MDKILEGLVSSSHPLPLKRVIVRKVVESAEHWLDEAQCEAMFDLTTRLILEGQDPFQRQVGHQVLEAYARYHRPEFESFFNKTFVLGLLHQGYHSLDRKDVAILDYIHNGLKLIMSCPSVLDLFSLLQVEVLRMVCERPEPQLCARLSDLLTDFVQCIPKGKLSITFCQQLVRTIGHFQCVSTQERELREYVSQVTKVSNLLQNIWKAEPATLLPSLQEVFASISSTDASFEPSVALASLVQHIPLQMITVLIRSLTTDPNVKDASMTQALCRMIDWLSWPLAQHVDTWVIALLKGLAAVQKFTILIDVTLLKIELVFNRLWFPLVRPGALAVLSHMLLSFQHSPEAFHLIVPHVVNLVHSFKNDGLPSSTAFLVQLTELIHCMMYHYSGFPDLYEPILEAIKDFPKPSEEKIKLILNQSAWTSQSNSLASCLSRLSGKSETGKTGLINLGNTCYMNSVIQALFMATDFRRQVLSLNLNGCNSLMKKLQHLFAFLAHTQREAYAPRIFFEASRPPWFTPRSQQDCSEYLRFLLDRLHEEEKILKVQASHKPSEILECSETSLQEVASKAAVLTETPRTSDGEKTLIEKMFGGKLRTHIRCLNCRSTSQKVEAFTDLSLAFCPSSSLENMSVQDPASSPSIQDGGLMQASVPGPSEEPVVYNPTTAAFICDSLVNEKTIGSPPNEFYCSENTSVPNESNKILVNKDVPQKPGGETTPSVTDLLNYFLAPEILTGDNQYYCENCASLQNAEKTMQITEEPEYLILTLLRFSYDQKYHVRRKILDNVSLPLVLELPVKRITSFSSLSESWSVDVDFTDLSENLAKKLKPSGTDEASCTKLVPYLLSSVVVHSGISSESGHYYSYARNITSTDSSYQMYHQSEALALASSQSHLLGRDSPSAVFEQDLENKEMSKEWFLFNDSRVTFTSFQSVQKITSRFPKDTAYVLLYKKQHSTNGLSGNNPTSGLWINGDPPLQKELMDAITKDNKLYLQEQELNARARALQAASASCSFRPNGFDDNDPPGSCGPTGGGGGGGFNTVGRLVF
Procedure, shortened: as §1

[4] = biological target: T3, USP39 (UniProt Q53GS9)
T3 sequence (whole entry): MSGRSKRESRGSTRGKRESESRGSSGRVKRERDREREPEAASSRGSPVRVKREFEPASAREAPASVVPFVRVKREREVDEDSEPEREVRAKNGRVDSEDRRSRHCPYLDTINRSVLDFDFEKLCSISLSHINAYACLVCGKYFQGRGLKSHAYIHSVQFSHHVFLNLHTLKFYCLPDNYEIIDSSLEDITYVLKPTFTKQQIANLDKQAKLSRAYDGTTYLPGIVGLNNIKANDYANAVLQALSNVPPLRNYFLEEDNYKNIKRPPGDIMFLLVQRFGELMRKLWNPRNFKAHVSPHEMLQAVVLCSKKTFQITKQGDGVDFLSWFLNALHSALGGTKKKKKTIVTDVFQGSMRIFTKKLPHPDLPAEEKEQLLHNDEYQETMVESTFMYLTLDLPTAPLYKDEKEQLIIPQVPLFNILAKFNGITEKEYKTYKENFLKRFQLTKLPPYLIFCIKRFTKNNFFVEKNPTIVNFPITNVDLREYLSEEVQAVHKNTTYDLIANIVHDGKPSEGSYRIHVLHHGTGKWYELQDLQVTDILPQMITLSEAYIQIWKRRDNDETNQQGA
Procedure, shortened: as §1

[5] = biological target: T4, USP4 (UniProt Q13107)
T4 sequence (whole entry): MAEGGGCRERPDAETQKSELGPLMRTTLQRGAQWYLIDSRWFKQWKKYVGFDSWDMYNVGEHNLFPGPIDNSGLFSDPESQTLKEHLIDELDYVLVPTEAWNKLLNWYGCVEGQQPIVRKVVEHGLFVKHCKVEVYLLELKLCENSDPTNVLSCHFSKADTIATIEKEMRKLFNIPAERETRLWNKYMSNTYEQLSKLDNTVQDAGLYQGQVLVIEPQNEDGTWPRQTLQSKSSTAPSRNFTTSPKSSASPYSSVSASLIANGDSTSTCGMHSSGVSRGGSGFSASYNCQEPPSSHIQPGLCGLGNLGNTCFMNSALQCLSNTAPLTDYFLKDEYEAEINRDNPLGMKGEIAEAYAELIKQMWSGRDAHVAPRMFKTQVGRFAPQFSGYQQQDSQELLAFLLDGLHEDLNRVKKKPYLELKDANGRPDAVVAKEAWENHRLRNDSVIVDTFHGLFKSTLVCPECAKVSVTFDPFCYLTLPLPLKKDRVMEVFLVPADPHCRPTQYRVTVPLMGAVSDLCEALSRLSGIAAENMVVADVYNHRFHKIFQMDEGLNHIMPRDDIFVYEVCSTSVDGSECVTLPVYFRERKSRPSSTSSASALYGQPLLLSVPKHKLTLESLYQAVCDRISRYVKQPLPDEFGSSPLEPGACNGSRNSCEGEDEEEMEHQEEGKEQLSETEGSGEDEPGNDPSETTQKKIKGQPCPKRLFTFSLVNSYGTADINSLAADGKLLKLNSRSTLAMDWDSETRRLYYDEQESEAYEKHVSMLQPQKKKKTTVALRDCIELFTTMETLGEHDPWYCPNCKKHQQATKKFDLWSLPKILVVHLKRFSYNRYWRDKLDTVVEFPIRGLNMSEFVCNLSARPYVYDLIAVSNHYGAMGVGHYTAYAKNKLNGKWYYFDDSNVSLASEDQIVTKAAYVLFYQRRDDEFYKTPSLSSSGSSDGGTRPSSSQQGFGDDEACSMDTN
Procedure, shortened: as §1

Measured: log2 ratio of Biotin-Ahx-Ub-VS probe labelling

CS(=O)(=O)c1ccc(CNC(=O)CCl)cc1
inactive: [1] -0.0991 | [2] -0.225 | [3] -0.0436 | [4] 0.204 | [5] -0.0105
